Results: PubChem BioAssay (NCI)
The panel holds about 83,000 compounds, 20% with a hit somewhere; the sample as a whole holds those more often.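 Single-dose data. Exposure time 48 hours. Values below 10 considered active.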 A number with no mark means an inactive call. Active and inactive are the calls of the source.

Columns and labels:
Assay in all cases: NCI-60 one-dose screen, 48 h (100 = growth as untreated, 0 = no growth, -100 = all killed)
[1] = system: HCT-15 colon; settings: 10 µM unless noted
[2] = system: HT29 colon; settings: 10 µM unless noted
[3] = system: SNB-75 CNS; settings: 10 µM unless noted
[4] = system: SNB-19 CNS; settings: 10 µM unless noted
[5] = system: U251 CNS; settings: 10 µM unless noted
[6] = system: PC-3 prostate; settings: 10 µM unless noted
[7] = system: SK-MEL-5 melanoma; settings: 10 µM unless noted
[8] = system: UACC-62 melanoma; settings: 10 µM unless noted
[9] = system: LOX IMVI melanoma; settings: 10 µM unless noted
[10] = system: SK-MEL-28 melanoma; settings: 10 µM unless noted
[11] = system: SK-MEL-2 melanoma; settings: 10 µM unless noted
[12] = system: EKVX NSCLC; settings: 10 µM
[13] = system: SN12C renal; settings: 10 µM unless noted
[14] = system: UO-31 renal; settings: 10 µM unless noted
[15] = system: TK-10 renal; settings: 10 µM unless noted
[16] = system: ACHN renal; settings: 10 µM unless noted
[17] = system: A498 renal; settings: 10 µM unless noted
[18] = system: MOLT-4 leukemia; settings: 10 µM unless noted
[19] = system: CCRF-CEM leukemia; settings: 10 µM

O=C(/C=C1\C(=O)N(Cc2ccc([N+](=O)[O-])cc2)c2ccccc21)c1ccc(OCCN2CCCCC2)cc1
growth [1]: -80.6% (active) | growth [2]: -89.3% (active) | growth [3]: 22.3% | growth [4]: 57.9% | growth [5]: -46.5% (active) | growth [6]: -52.3% (active) | growth [7]: 33.9% | growth [8]: -74% (active) | growth [9]: -82.7% (active) | growth [10]: -51% (active) | growth [11]: -29.1% (active) | growth [12]: 1.78% (active) | growth [13]: -67% (active) | growth [14]: -97.1% (active) | growth [15]: -81.4% (active) | growth [16]: -98.6% (active) | growth [17]: 56.6% | growth [18]: -26.5% (active)

CCCCCCNC(=O)Oc1ccc(/C(=C(/C)Cc2ccc(OC)cc2)c2ccc(OCCN(C)C)cc2)cc1
growth [1]: 1.78% (active) | growth [2]: -7.26% (active) | growth [3]: 50.5% | growth [4]: 78.8% | growth [5]: 23.4% | growth [6]: 56.3% | growth [7]: -49.6% (active) | growth [8]: 40.5% | growth [9]: -15.9% (active) | growth [10]: 68.6% | growth [11]: 111% | growth [12]: 78.1% | growth [13]: 60.3% | growth [14]: 38.9% | growth [15]: 71.5% | growth [16]: 64.2% | growth [19]: 48.2% | growth [18]: 30.7%

O=C(/C=C1\C(=O)N(Cc2ccccc2)c2ccccc21)c1ccc(OCCN2CCCCC2)cc1
growth [1]: -49.9% (active) | growth [2]: -58% (active) | growth [3]: 78.7% | growth [4]: 88.1% | growth [5]: 50.7% | growth [6]: 56.9% | growth [7]: 94.9% | growth [8]: 69.5% | growth [9]: -37.2% (active) | growth [10]: 96.9% | growth [11]: 88.6% | growth [12]: 64.2% | growth [13]: 0.718% (active) | growth [14]: -25.9% (active) | growth [15]: 40.3% | growth [16]: -25.4% (active) | growth [17]: 68.4% | growth [19]: 1.17% (active) | growth [18]: 9.65% (active)

CCCCN(CCCC)CCCNc1c2c(nc3ccc(Cl)cc13)CCCC2
growth [1]: 74.2% | growth [2]: 45.7% | growth [3]: 88.4% | growth [4]: 102% | growth [5]: 101% | growth [6]: 95.5% | growth [7]: 106% | growth [8]: 108% | growth [9]: 90.4% | growth [10]: 108% | growth [11]: 101% | growth [12]: 95.5% | growth [13]: 93.2% | growth [14]: 72.7% | growth [15]: 86.3% | growth [16]: 102% | growth [19]: 98.1% | growth [18]: 94.9%

COc1ccc(/C=C(/C(=O)N2CCN(c3ccc(C)cc3)CC2)c2cc(OC)c(OC)c(OC)c2)cc1N
growth [1]: 11.8% | growth [2]: 3.34% (active) | growth [3]: 9.7% (active) | growth [4]: 33.6% | growth [5]: 22% | growth [6]: 9.56% (active) | growth [7]: -30.7% (active) | growth [8]: 40% | growth [9]: 22.2% | growth [10]: 54.3% | growth [11]: 23.7% | growth [12]: 45.5% | growth [13]: 28.8% | growth [14]: 51.2% | growth [15]: 76.7% | growth [16]: 30.5% | growth [17]: -11.1% (active) | growth [19]: 13.4% | growth [18]: 17.5%

O=C(O)c1ccc(-c2nn(-c3ccc(C(=O)O)cc3)cc2CNc2ccc(Br)cc2)cc1
growth [1]: 100% | growth [2]: 99% | growth [3]: 97.6% | growth [4]: 105% | growth [5]: 106% | growth [6]: 101% | growth [7]: 103% | growth [8]: 97.6% | growth [9]: 102% | growth [10]: 103% | growth [11]: 94.4% | growth [12]: 101% | growth [13]: 111% | growth [14]: 87.7% | growth [15]: 98.4% | growth [16]: 102% | growth [19]: 101% | growth [18]: 118%

COc1ccc(C(=O)c2no[n+]([O-])c2C(=O)c2ccc(OC)cc2)cc1
growth [1]: 20.1% | growth [2]: 10.1% | growth [3]: -99.3% (active) | growth [4]: 97.7% | growth [5]: 35.9% | growth [6]: -37.7% (active) | growth [7]: 85.5% | growth [8]: 78.9% | growth [9]: -69.2% (active) | growth [10]: 109% | growth [11]: 93% | growth [12]: 64.8% | growth [13]: 72.5% | growth [14]: -100% (active) | growth [15]: 5.22% (active) | growth [16]: -47% (active) | growth [19]: -68.7% (active) | growth [18]: -80.1% (active)

CC(=O)OCC(=O)[C@@]1(O)[C@H](C)C[C@H]2[C@@H]3C=C(C)C4=Cc5c(cnn5-c5ccc(F)cc5)C[C@]4(C)[C@H]3[C@@H](O)C[C@@]21C
growth [1]: -11.1% (active) | growth [2]: -43.4% (active) | growth [3]: 6.75% (active) | growth [4]: 25.9% | growth [5]: 9.65% (active) | growth [6]: 12% | growth [7]: -47.3% (active) | growth [8]: -9.5% (active) | growth [9]: 1.77% (active) | growth [10]: 34.5% | growth [11]: 22.5% | growth [12]: 28.5% | growth [13]: 40.5% | growth [14]: 3.92% (active) | growth [15]: 19.7% | growth [16]: 13.5% | growth [19]: 6.74% (active) | growth [18]: 1.22% (active)
